# The full list was thinned out, with hits kept by preference.
# CBX7 AlphaScr – blocks human CBX7 binding to H3K27me3 peptide | O95931 | AlphaScreen His6-CBX7 / biotin-H3K27me3 peptide binding; stronger effect = lower value | normalised signal (fraction of DMSO) (concentration not given with the values) | 66,000 compounds, 1.1% hits; in the data active means normalised signal below about 0.5
# Target sequence (O95931 whole entry, looked up): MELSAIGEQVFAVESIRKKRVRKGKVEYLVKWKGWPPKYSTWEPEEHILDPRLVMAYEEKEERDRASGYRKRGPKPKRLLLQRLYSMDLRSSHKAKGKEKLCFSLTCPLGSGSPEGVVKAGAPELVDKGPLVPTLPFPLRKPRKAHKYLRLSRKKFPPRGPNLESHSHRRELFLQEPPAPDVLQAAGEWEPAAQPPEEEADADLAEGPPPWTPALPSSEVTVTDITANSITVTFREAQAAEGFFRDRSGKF
# * = called active by the depositor; ! = a repeat was not active.
SMILES,CBX7 AlphaScr
Cc1ccc(-c2cc(C(=O)NC3CCCCC3)c3cccc(Cl)c3n2)cc1C,1
O=C(C1CC1)N1CCc2cc(S(=O)(=O)Nc3ccc4c(c3)OCO4)ccc21,0.88
Cc1ccc(-c2nnc(Nc3cccc(O)c3)c3ccccc23)cc1S(=O)(=O)NC(C)(C)C,0.4*
CN1CCN(CCCNC(=O)CC(C(=O)N2CCc3ccccc32)n2ccnc2)CC1 (stereo not drawn),0.98
Cc1ccn2c(NC3CCCCC3)c(-c3ccccn3)nc2c1,0.46*
CCc1ccc(-c2csc(Nc3cc(OC)c(Cl)cc3OC)n2)cc1,0.66
Cc1ccc(Nc2c(-c3c[nH]c4ccccc34)nc3cccc(C)n23)cc1,0.87
Cc1oc(-c2cccc(F)c2)nc1CSCC(=O)NC1CCCCC1,1.2
Cc1nc(Nc2cccc(C(F)(F)F)c2)c2c(C)c(C)sc2n1,0.45*
Cc1cc(C(=O)Nc2ccccc2C(F)(F)F)on1,0.92
O=C(CN1C(=O)CCSc2ccccc21)NCCCN1CCN(Cc2ccccc2)CC1,1
COc1ccc(-n2cnc3cc(NCc4ccccc4OC)ccc32)cc1,0.31*
CCC1CCCCN1S(=O)(=O)c1ccc2[nH]c(=O)cc(C(=O)NCc3ccccc3Cl)c2c1 (stereo not drawn),0.89
COc1ccc(-n2nc3c(c2NC(=O)Cc2cccs2)CSC3)cc1,0.96
CCOC(=O)N1CCC(NC(=O)c2cccc3c2C(=O)N(c2ccc(OC)cc2)C3)CC1,0.47*
COc1ccc(NC(=O)c2c[nH]n3c(=O)cc(C4CCN(C(=O)OC(C)(C)C)CC4)nc23)cc1Cl,0.96
Cc1ccc(C)c(CN2CCCN(C(=O)c3cc4c(s3)-c3ccccc3OC4)C2)c1,1.1
COc1ccc(CCNC(=O)c2sc3ncn(CC(=O)N4CCCCC4)c(=O)c3c2C)cc1OC,0.88
CCCc1ccc(-c2ccc(-c3noc(-c4ccncc4)n3)cc2)cc1,1.1
Cc1cccc(-c2nc(SCC(=O)NCC3CCCO3)c(-c3ccccc3)[nH]2)c1 (stereo not drawn),0.98
O=C(Nc1ccc(Br)cc1)c1ccccc1C(=O)c1ncc[nH]1,1.1
O=C(Nc1nnc(-c2ccccc2Cl)o1)c1ccc(S(=O)(=O)N2CCOCC2)cc1,0.052*
CCOc1cc2c(cc1OCC)C(c1cccc3c1OCO3)NCC2 (stereo not drawn),0.96
Cc1cccc(C)c1NC(=O)C(c1ccccc1)N1CCc2ccccc21 (stereo not drawn),0.87
CCCCN(CC)S(=O)(=O)c1ccc(C(=O)Nc2nnc(-c3cccs3)o2)cc1,0.9
SMILES,CBX7 AlphaScr
O=C(CN1CCCC1)Nc1c2c(nc3c1CCC3)CCC2,0.27*
Cc1ccccc1Cn1c(C2CC(=O)N(c3ccccc3)C2)nc2ccccc21 (stereo not drawn),0.6
CC1=Nc2cc(C(=O)NCc3ccc4c(c3)OCO4)ccc2Sc2ccc(C)cc21,0.93
Cc1c(NC(=O)c2cc3ccccc3o2)cccc1-c1nc2cc(Cl)ccc2o1,1
Cc1ccc(Cl)cc1N1CCN(CCCNC(=O)C(C)n2ncc3ccccc32)CC1 (stereo not drawn),0.69
O=C(Nc1nc(-c2ccccn2)cs1)c1ccc(S(=O)(=O)N2CCCCC2)cc1,0*
Clc1ccc(Cl)c(Nc2nc(-c3ccc(I)cc3)cs2)c1,0.89
CCN(Cc1ccccc1)S(=O)(=O)c1ccc(C(=O)Nc2nnc(COC)o2)cc1,0.88
COc1ccccc1CNC(=O)CCc1c(C)nc2cc(-c3ccccc3)nn2c1C,0.9
Cc1ccc(CNC(=O)CN2C(=O)COc3ccc(Cl)cc32)cc1,1.4
Cc1[nH]c2ccccc2c1CCNC(=O)c1ccc(S(=O)(=O)N2CCOCC2)cc1,0.8
Cc1cccc(CCNC(=O)CC2Sc3ccccc3NC2=O)c1 (stereo not drawn),0.98
COc1ccc(C(=O)Nc2c(C(N)=O)oc3ccccc23)cc1,0.98
Cc1cccc(N2CCN(C(=O)c3cnn(-c4ccccc4)c3-n3cccc3)CC2C)c1 (stereo not drawn),0.98
Cc1ccc(-n2c(-c3ccc(Cl)cc3)nc3c(cnn3-c3ccccc3)c2=O)cc1,0.9
COc1ccc(S(=O)(=O)NCCc2c(C)[nH]c3ccc(C)cc23)c2ccccc12,0.8
CCN(CCCNC(=O)c1cn(C)c(=O)c2c1c1ccccc1n2C)c1cccc(C)c1,0.96
Cc1ccccc1Nc1c(-c2cccnc2)nc2cccc(C)n12,0.92
O=C1CC(N2CCN(Cc3ccc4c(c3)OCO4)CC2)C(=O)N1CC(c1ccccc1)c1ccccc1 (stereo not drawn),1.3
Cn1c(CC(=O)NCc2ccccc2)c(Sc2ccccc2)c2ccccc21,1
Cc1ccc2cc(CCNC(=O)c3ccc(C(F)(F)F)cc3)c(=O)[nH]c2c1C,1
CC(C(=O)N1CCN(c2ccc(F)cc2)CC1)n1ncc2ccccc21 (stereo not drawn),0.8
O=C(CC(C(=O)N1CCc2ccccc21)n1ccnc1)NCCN1CCCCCC1 (stereo not drawn),0.34*
CCCCN(C)S(=O)(=O)c1ccc(C(=O)Nc2nnc(CC)o2)cc1,0.39*
Nc1n[nH]c(CC(=O)N(Cc2ccccc2)C2(C(=O)Nc3ccccc3)CCCCC2)n1,0.7
SMILES,CBX7 AlphaScr
COc1cc(Nc2nc(-c3ccc(C)cc3)cs2)c(OC)cc1Cl,0.46*!
CCCCNC(=O)c1ccc2c(c1)N=C(CCC)c1ccccc1S2,1
O=C(CCCN1C(=O)c2cccnc2C1=O)Nc1cccc(Cl)c1,0.8
O=C(NCc1ccccc1)c1ccc2c(c1)NC(=O)C(N1CCN(c3ccc(Cl)cc3)CC1)S2 (stereo not drawn),0.98
Cc1ccc2nc(-c3ccccn3)c(Nc3ccc4c(c3)OCCO4)n2c1,0.001*
Cc1c(Cl)cccc1NC(=O)Nc1cccs1,1
Cc1ccc(Nc2c(-c3ccc(N4CCOCC4)cc3)nc3cc(C)ccn23)cc1,0.84
CCN(CCNC(=O)c1cc(-c2cccnc2)nc2ccccc12)c1ccccc1,0.47*
CC1CCc2c(C(=O)NCCCN3CCN(c4ccccc4F)CC3)csc2C1 (stereo not drawn),1
CC1CCN(c2c(NCc3ccc(C(=O)Nc4ccc5c(c4)OCCO5)cc3)c(=O)c2=O)CC1,0.81
COc1ccc(-c2nnc(NC(=O)c3ccc(S(=O)(=O)N4CC(C)CC(C)C4)cc3)o2)cc1 (stereo not drawn),0.92
Cc1ccccc1-n1c(=O)cc(N2CCN(c3ccccc3Cl)CC2)[nH]c1=O,1.1
CCOCCCNC(=O)c1ccc2c(c1)N(Cc1c(F)cccc1Cl)C(=O)CS2,1
COC(=O)c1cc2ccsc2n1Cc1nc(-c2ccccc2F)oc1C,0.94
COc1ccc(CNC(=O)Cc2ccc(NC3=NC4CS(=O)(=O)CC4S3)cc2)cc1 (stereo not drawn),0.82
Cc1ccc(S(=O)(=O)N2CC=C(C(=O)Nc3ccccc3F)CC2)cc1,1.2
CCOC(=O)N1CCc2c(sc(NCc3cccs3)c2C(=O)Nc2cc(OC)ccc2OC)C1,0.47*
COc1ccccc1Nc1nc(-c2sc(NC(C)=O)nc2C)cs1,0.94
Cc1nn(C)c(C)c1S(=O)(=O)N(CC(=O)NCc1ccccc1Cl)c1ccc(C(C)C)cc1,1.1
Cc1sc2nc(Cc3ccccc3)nc(Nc3ccccc3F)c2c1C,1.1
Cc1ccc2c(c1)-c1c(cnn1CC(=O)Nc1ccc3c(c1)OCCO3)CO2,0.98
CCOc1ccc(Nc2nc(-c3sc(NC(=O)c4ccccc4)nc3C)cs2)cc1,0.42*
Cc1cccc2nc(-c3cccnc3)c(Nc3ccc(C(C)C)cc3)n12,0.87
O=C(Nc1nccs1)c1ccc(S(=O)(=O)N2CCOCC2)cc1,1.1
CCc1ccc(NC(=O)N(Cc2ccc3c(c2)CCCN3CC)C2CCCC2)cc1,0.34*
COc1ccc(CCNc2nc(-c3ccc(Cl)cc3)cs2)cc1OC,0.92
COc1ccc(-c2nc(CS(=O)(=O)CC(=O)NCc3ccccc3)c(C)o2)cc1,1
COc1ccc(-c2cc(C(F)(F)F)n3nc(C(=O)N(C)CCc4ccccn4)c(Cl)c3n2)cc1OC,0.96

# Bioassay records (PubChem)
